Data taken from ChEMBL document CHEMBL3988442, “University of Dundee, Small-Polar-MMV Screening Library” (2021).
Hit rate of the full screen: of about 48,000 compounds, about 13,000 (27%) showed an effect of 50% or more. The list shows a part of the results.

tested on: Wolbachia pipientis; assay: Anti-Wolbachia Cell-Based Screen; type: functional; parameters: scale not given: in the data most compounds retested in dose-response had high values; details: 5 µM

Structure (SMILES) | Percent Effect [%]
Cc1cc2cc(CNC3CCN(CC(=O)N(C)C)CC3)oc2cc1C | -4.492
Cc1nc2c(c(N3CCC(CCn4cccn4)CC3)n1)CCNCC2 | 1.957
Cc1cnn(C2CCCN(C(=O)CCCNc3ncccn3)C2)c1 (stereo not given) | 0.4653
CNc1nc2c(c(C(=O)N3CCCC3)n1)CN(Cc1ccco1)CC2 | 133.6
CNS(=O)(=O)c1csc(C(=O)N(C)Cc2ccccc2C)c1 | -9.289
Cc1nn(CCC#N)c(C)c1CCC(=O)N(C)Cc1ccc(F)cc1F | 10.09
O=C(NCc1cccnc1)C1=NN(c2ccccc2)C(=O)CN1 | -0.2289
CCN(C(=O)Nc1cccnc1OC)C1CC1 | -1.512
Cc1nc(C(=O)NCc2ccc(N3CCNC(=O)C3)c(F)c2)cs1 | -8.487
c1cc2n(n1)CC(CNCc1ccc(OC3CCCCC3)nc1)CN2 (stereo not given) | -3.239
Cn1nc(COc2cccnc2)c2c1CCN(Cc1ccco1)C2.O=C(O)C(F)(F)F.O=C(O)C(F)(F)F | -12.77
Cc1cc2n(n1)CC(CNC1CCN(Cc3ccncc3)CC1)CN2 (stereo not given) | 3.296
CC(NC(=O)CCNC(=O)c1ccoc1)c1ccccc1 (stereo not given) | -1.423
CC(=O)N1CCCC1C(=O)NCCOc1ccc(C(C)C)cc1 (stereo not given) | 97.98
CC(NS(C)(=O)=O)C(=O)Nc1ccc2oc(C3CC3)nc2c1 (stereo not given) | -12.46
N#Cc1ncn(CCC(=O)Nc2cccc(Cl)c2)n1 | 93.03
COc1cccc(OCC2CCCN(C(=O)CCCn3cccn3)C2)c1 (stereo not given) | -37.97
Cc1nnc(N2CCC(CCn3ccnc3C)CC2)o1 | 2.305
CCN1CCOCC12CCN(C(=O)C1CCC1)CC2.O=C(O)C(F)(F)F | 107.9
c1cc2nc(C3CCNCC3)nn2cc1NC1CCC1 | 109.6
CC(=O)N1N=C(c2ccccc2)OC1C(=O)NCCc1ccc(Cl)cc1 (stereo not given) | 146.7
O=C(Nc1nncs1)N(Cc1cccc(O)c1)C1CC1 | -1.611
COc1c(CNCc2ccc(CN3CCOCC3)cc2)c(C)nn1C | -11.29
CS(=O)(=O)N1CCO[C@@H]2CN(C(=O)N3CCCC3)CC[C@@H]2C1 | 106.3
Cc1ccc(CNCc2c[nH]nc2C(C)(C)C)c(OC2CCOC2)c1 (stereo not given) | 13.41
CN(C)C(=O)[C@H]1C[C@@H]2CN(C(=O)NCC3CCCCC3)C[C@H]1O2 | -9.234
CN(C)C(C(=O)NCCS(=O)(=O)N(C)C)c1cccc(F)c1 (stereo not given) | -10.76
COCCCN(C)S(=O)(=O)c1ccc(C(F)(F)F)cc1C#N | 0.354

Structure (SMILES) | Percent Effect [%]
CC(C)CN1C[C@H]2C[C@H](C(=O)N3CCCC3)[C@@H](C1)O2.O=C(O)C(F)(F)F | 105.1
Cc1noc(C)c1CNc1cccc(C(=O)N(C)c2ccccc2)c1 | 8.742
Cc1nn2cccnc2c1C(=O)N1CCCC(Nc2ccccc2)C1 (stereo not given) | -8.048
Cn1cnc2c1C(COCC1CC1)CN(Cc1ccc3c(c1)OCO3)C2.O=C(O)C(F)(F)F.O=C(O)C(F)(F)F (stereo not given) | 34.98
Cc1nc(CN(C)C2CCN(Cc3cnc(C)s3)C2)no1 (stereo not given) | 106.5
Cc1nc(CN(C)C2CCN(CC(=O)NC3CCOCC3)C2)no1 (stereo not given) | -6.239
NC(=O)c1cn[nH]c1C1CCCN1C(=O)COc1ccccc1 (stereo not given) | 125.9
C=C(C)COc1cccc(C(=O)N(CC)Cc2noc(C)n2)c1 | -33.22
O=C(c1cc(Br)ccc1-n1cnnn1)N1CCCC1 | 113.6
COCc1ccc(C(=O)N2CCC(c3nccn3CC3CC3)CC2)o1 | -37.93
CCC(C)(C)C1CCCN1C(=O)c1coc(S(=O)(=O)NC)c1 (stereo not given) | 25.9
Cn1ccc(NC(=O)CN2CCC(Oc3cnccn3)CC2)n1 | 107.4
Cc1noc(C)c1C(=O)NCC(C)N1CCc2ccccc21 (stereo not given) | 136.7
CC(C)C[C@H](NC(=O)CNC(=O)OC(C)(C)C)C(=O)OC(C)(C)C | 3.003
NC(=O)C1CCN(C(=O)c2cc(S(=O)(=O)N3CCCCC3)cs2)CC1 | 2.088
Cc1ccc2c(n1)N(CCn1cccn1)CCN(C(=O)NC(C)C)C2 | 112.2
CCCN1CCCN(c2ncccc2C(=O)N2CCCCC2)CC1 | 6.513
O=C(O)C(F)(F)F.O=S(=O)(C1CC1)N1CCc2ncnc(-c3ccncc3)c2CC1 | -12.42
COc1nccnc1N1CCC2(CCCN(C(C)C)C2=O)C1 (stereo not given) | -3.964
CCc1nc(C(=O)N2CCN(Cc3ccc(Cl)cc3)CC2)c[nH]1 | 7.187
CCC(CC)c1cc(CNC(=O)N2CCCC(N(C)C)C2)on1 (stereo not given) | -19.35
Nc1ncc(-c2ccc(Cl)cc2)c(C2CCCNC2)n1 (stereo not given) | 110.4
O=C1NCCCCC1Sc1nnc(C2CC2)n1C1CC1 (stereo not given) | -22.11
CCN1CC2(CCCCN2C(=O)c2ccn(C)n2)CC1=O (stereo not given) | -5.146
CCCN(C(=O)c1ccccn1)c1nc2c(s1)CCc1c-2cnn1C | -6.785
COCCn1ccnc1C1CCCN(c2cnccn2)C1 (stereo not given) | -8.201
CCc1nc(CN2CCOC(CNc3cccnn3)C2)cs1 (stereo not given) | 75.15
